For part of these data: Potency and affinity values are given separately.

Holding throughout (parameters): scale not given: direction of the effect not stated beside the values
Assay [1] concerns the target Protein translocase subunit SecA (Escherichia coli (strain K12)) (UniProt P10408). The assay can be described thus: Assay to Identify E. coli SecA ATPase Inhibitors. It is filed as functional. The note with it: 30 µM.
Assay [2] addresses T1, Ubiquitin-activating enzyme e1, putative (Leishmania donovani (strain BPK282A1)) (UniProt E9BSI1).
T1 sequence (whole entry): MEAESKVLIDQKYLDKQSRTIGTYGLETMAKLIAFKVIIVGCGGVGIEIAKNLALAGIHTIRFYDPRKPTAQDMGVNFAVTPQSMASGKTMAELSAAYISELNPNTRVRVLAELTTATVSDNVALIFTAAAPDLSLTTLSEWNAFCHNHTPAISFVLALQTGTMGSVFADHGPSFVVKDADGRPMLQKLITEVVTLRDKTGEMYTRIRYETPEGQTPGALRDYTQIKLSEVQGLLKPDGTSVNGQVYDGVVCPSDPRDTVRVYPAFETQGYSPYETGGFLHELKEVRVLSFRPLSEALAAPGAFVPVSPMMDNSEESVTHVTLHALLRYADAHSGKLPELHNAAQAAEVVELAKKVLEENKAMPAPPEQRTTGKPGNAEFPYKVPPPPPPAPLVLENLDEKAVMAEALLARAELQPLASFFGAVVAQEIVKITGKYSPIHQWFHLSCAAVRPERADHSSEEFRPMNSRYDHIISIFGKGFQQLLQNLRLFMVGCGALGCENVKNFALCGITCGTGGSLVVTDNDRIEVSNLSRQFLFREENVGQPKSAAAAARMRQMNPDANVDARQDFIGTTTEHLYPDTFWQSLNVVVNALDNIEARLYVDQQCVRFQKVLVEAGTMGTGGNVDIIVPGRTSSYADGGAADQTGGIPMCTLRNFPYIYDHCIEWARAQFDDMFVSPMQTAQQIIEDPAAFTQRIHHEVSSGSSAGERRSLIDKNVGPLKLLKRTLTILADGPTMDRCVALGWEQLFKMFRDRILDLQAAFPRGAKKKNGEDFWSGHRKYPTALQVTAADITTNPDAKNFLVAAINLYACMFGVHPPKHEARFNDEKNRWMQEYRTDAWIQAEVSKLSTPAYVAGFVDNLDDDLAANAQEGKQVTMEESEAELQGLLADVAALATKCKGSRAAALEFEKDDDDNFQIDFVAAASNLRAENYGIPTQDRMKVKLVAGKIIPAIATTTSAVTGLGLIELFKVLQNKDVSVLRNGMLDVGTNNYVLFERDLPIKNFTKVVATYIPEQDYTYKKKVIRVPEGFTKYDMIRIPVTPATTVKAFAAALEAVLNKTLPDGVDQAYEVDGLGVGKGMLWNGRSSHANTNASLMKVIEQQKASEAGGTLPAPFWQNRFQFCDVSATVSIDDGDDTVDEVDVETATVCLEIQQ
Description: Leishmania donovani Ubiquitin Activating Enzyme (LdE1). Format: functional. To be noted: 30 µM.

The target in assay [3] is Sialic acid-binding Ig-like lectin 9 (Homo sapiens) (UniProt Q9Y336). Description: Hs-Siglec9 ALPHAscreen SOP 20170721. To be noted: 10 µM. (In general: Bead proximity is the source of the signal in Alpha formats.)
Assay [4] has as its system Trypanosoma cruzi. The assay can be described thus: Trypanosoma cruzi phosphomannomutase and mannose-1-phosphate guanylyltransferase assay. Format: functional. To be noted: 10 µM.
Assay [5] addresses T2, Arginase-2, mitochondrial (Homo sapiens) (UniProt P78540).
T2 sequence (whole entry): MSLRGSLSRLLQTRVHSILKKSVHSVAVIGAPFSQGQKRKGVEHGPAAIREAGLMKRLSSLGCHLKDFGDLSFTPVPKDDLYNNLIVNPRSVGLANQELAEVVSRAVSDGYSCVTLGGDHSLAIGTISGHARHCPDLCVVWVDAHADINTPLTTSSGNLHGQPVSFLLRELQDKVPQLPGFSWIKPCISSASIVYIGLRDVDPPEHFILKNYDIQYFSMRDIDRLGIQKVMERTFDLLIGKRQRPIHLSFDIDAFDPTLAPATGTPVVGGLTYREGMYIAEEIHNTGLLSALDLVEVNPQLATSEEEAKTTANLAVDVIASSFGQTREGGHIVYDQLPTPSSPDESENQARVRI
Description: in vitro enzyme assay to detect the production of urea directly proportional to the activity of Arginase II. Note: in the data most compounds retested in dose-response had high values. It is filed as functional. To be noted: 33.3 µM.

The target of assay [6] is T3, Proteasome subunit beta (Trypanosoma cruzi) (UniProt O96673).
T3 sequence (whole entry): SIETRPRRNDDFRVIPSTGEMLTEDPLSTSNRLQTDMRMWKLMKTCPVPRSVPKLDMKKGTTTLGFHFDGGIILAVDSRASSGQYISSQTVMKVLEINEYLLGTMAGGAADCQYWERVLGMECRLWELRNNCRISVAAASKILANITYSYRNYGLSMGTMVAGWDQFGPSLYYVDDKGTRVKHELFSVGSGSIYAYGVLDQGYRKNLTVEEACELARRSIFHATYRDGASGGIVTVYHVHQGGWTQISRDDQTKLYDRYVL
Description: Trypanosoma cruzi proteasome chymotrypsin-like activity (TcProtChymo) assay. Note: in the data most compounds retested in dose-response had high values. It is filed as functional. To be noted: 9.37 µM.

Assay [7] is filed under the species Homo sapiens. The assay can be described thus: To identify inhibition of the IFN signalling (Jak-Stat) pathway via expression of an eGFP reporter gene under the control of an IFN-stimulated response element (ISRE) containing MxA promoter. Format: functional. The note with it: 30 µM.
The target in assay [8] is T4, Tyrosyl-tRNA synthetase, putative (Trypanosoma cruzi (strain CL Brener)) (UniProt Q4DSP6).
T4 sequence (whole entry): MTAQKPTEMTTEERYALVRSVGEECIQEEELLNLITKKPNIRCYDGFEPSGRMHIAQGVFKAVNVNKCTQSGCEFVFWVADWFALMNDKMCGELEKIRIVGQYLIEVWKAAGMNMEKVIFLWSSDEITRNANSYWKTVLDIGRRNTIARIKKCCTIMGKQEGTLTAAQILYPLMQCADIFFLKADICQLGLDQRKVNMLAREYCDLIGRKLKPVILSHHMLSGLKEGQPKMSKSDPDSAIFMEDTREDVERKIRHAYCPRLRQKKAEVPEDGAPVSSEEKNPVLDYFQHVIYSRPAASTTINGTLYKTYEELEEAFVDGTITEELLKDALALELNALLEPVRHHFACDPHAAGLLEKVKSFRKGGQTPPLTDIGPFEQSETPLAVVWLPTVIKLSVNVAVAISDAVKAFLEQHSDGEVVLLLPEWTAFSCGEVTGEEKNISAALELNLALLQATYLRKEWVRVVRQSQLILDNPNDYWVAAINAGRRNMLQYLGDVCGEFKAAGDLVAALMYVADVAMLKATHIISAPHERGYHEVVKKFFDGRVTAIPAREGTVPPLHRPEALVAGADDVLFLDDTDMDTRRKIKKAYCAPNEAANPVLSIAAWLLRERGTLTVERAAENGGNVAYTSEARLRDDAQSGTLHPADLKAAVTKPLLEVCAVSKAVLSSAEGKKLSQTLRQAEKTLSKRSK
Description: Trypanosoma cruzi tyrosyl tRNA synthetase (TcYRS) _High Tyrosine SOP. Note: in the data most compounds retested in dose-response had high values. The note with it: 30 µM. Format: functional.

For assay [9], the target named is T4, Tyrosyl-tRNA synthetase, putative (Trypanosoma cruzi (strain CL Brener)). The assay can be described thus: Trypanosoma cruzi tyrosyl tRNA synthetase (TcYRS) SOP. It is filed as functional. The note with it: 30 µM.
Assay [10] concerns the target Chromo domain-containing protein 1 (Saccharomyces cerevisiae (strain ATCC 204508 / S288c) (Baker's yeast)) (UniProt P32657). The assay can be described thus: ScCHD-1 Enzyme Inhibition Assay. Note: in the data most compounds retested in dose-response had high values. It is filed as functional. The note with it: 30 µM.

Sequence of Sialic acid-binding Ig-like lectin 9 (Homo sapiens) (Q9Y336 whole entry): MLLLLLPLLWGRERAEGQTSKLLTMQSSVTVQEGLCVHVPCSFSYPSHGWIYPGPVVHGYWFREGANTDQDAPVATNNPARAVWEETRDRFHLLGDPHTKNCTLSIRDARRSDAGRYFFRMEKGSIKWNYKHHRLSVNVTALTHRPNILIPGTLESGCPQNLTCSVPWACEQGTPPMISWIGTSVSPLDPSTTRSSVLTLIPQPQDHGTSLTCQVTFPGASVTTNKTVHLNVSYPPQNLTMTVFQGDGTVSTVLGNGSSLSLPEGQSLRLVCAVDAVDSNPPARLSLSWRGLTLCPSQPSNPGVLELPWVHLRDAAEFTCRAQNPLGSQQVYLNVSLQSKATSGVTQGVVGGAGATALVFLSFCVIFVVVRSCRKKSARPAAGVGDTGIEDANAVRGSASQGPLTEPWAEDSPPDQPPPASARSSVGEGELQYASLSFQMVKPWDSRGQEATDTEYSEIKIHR
Sequence of Protein translocase subunit SecA (Escherichia coli (strain K12)) (P10408 whole entry): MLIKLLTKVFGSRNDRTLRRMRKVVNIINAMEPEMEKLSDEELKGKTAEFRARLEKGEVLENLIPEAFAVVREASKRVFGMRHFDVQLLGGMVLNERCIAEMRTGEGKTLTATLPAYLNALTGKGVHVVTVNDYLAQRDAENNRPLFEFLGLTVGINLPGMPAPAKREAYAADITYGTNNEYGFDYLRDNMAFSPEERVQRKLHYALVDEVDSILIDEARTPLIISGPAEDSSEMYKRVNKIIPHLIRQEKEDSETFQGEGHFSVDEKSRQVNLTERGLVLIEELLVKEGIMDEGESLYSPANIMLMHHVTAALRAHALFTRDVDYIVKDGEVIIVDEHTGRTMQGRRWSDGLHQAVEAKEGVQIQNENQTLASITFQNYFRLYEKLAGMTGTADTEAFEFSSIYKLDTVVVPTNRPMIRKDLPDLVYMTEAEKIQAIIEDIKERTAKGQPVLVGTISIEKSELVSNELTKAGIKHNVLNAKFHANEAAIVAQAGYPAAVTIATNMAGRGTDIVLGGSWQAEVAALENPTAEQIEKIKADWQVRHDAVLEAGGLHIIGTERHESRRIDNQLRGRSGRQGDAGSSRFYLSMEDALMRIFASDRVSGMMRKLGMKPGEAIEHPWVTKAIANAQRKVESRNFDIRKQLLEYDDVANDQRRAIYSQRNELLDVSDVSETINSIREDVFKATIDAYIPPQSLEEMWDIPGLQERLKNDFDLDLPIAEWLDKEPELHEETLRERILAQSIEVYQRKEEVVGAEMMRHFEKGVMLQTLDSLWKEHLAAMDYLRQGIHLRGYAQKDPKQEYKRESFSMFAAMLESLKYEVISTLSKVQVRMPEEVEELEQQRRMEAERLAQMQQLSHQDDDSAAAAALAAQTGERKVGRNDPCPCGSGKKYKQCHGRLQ
Sequence of Chromo domain-containing protein 1 (Saccharomyces cerevisiae (strain ATCC 204508 / S288c) (Baker's yeast)) (P32657 whole entry, the tested form may be a part): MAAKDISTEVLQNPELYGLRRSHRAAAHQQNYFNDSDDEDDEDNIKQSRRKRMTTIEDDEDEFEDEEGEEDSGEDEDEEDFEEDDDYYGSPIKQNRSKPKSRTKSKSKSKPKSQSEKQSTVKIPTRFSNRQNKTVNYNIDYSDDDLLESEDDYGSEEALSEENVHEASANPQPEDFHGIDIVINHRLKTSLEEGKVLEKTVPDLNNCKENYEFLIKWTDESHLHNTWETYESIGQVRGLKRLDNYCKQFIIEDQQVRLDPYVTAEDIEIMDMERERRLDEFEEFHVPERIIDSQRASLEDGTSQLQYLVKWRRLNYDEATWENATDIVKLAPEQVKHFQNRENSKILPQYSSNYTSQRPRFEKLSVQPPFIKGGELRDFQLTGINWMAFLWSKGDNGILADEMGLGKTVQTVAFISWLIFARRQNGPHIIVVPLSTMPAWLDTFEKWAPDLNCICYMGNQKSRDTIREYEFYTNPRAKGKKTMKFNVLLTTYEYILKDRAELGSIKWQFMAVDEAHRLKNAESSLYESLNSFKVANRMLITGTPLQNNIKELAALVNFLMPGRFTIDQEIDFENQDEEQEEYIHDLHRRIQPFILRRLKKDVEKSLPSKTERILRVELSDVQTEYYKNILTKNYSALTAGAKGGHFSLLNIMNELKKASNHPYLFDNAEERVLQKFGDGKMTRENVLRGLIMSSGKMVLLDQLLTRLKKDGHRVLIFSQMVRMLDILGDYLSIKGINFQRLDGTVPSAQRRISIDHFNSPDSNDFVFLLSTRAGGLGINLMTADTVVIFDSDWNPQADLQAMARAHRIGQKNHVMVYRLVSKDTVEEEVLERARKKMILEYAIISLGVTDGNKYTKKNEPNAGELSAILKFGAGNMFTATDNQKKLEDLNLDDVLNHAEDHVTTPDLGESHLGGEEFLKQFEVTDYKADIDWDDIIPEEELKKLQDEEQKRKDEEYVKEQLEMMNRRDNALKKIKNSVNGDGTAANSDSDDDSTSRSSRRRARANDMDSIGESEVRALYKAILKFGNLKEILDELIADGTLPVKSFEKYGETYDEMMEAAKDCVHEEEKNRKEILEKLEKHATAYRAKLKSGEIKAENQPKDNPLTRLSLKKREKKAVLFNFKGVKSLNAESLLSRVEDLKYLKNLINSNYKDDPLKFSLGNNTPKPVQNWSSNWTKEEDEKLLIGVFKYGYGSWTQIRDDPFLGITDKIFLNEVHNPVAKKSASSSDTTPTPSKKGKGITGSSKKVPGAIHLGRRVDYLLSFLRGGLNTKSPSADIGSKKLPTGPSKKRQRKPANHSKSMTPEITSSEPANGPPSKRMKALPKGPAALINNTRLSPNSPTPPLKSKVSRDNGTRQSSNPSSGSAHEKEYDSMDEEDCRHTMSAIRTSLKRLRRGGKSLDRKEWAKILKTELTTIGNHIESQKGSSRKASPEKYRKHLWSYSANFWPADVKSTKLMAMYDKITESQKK

With `Cc1ccc(Cl)cc1N1CCC(CNC(=O)CCn2ccnc2)C1` (stereo not given), the Percent Effect in assay [1] is -4.06%; in assay [2], 5.13%; in assay [3] it was -8.73%; in assay [4] it was 10.8%; in assay [5], 2.05%; in [6] it was 12.2%. The Percent Effect is 9.72% in [7], 12.9% in assay [8], 22.9% in assay [9] and -4.33% in assay [10].

On to `Cc1cnc(C(=O)N2C[C@@H]3CN(CC4CCCC4)CCO[C@@H]3C2)cn1`, for which the Percent Effect in assay [1] is -3.12%; in [2], 11.7%; in assay [3] it was 4.74%; in [4], 0.682%; in assay [5] it was -3.24%; in assay [6], 9.97%. Moreover, the Percent Effect is 11% in [7], 5.79% in assay [8], 10.3% in assay [9] and -2.15% in [10].

For the compound `O=C(COc1ccc2c(c1)CCC2)NS(=O)(=O)c1cncc(Br)c1`, the Percent Effect in assay [1] was -2.61%; in [2] it was 2.56%; in assay [3] it was 1.99%; in assay [4], 9.3%; in assay [5] it was -3.28%; in assay [6] it was 3.33%. Also, the Percent Effect in [7] is 7.32%; in assay [8], -3.35%; in assay [9], 1.21%; in [10], 1.12%.

With `Cc1nc(C)n(CC2CN(CCOc3ccccc3F)CCO2)n1` (stereo not given), the Percent Effect is -2.06% in [1]; 5.33% in assay [2]; -0.849% in assay [3]; 0.803% in [4]; -2.66% in assay [5]; -2.97% in assay [6]. Besides, the Percent Effect in assay [7] is 9.21%; in [8] it was -1.58%; in assay [9], 0%; in [10], -2.97%.

On to `CC1CCN(C(=O)c2cccc3ncccc23)CC1`, for which the Percent Effect was -2.07% in [1]; -5.33% in [2]; 1.04% in [3]; -1.21% in [4]; -1.33% in [5]; 3.48% in [6]. Also, the Percent Effect was found to be 19% in assay [7], 4.74% in [8], 7.69% in assay [9] and 1.83% in [10].

As to `O=C(c1cccs1)N1CC[C@H](O)[C@@H]1Cc1ccccc1`, the Percent Effect was -8.07% in [1]; 9.09% in [2]; 8.03% in [3]; -0.563% in assay [4]; 0.457% in assay [5]; 0.601% in [6]. In addition, the Percent Effect in assay [7] was 23.5%; in [8] it was 0.966%; in assay [9], 7.5%; in [10] it was -9.97%.

Regarding `Cc1ccc(N2CCCN(C(=O)c3c(C)oc(C)c3C)CC2)nn1`, the Percent Effect in assay [1] was -6.08%; in assay [2] it was 18.7%; in [3], 5.84%; in assay [4] it was 2.61%; in assay [5], -0.887%; in assay [6], 9.92%. For the same compound, the Percent Effect was 4.96% in assay [7], 4.74% in assay [8], 15.4% in assay [9] and -6.9% in assay [10].

Turning to `Cc1cc(C2CCCN2Cc2cc(=O)n(C)c(=O)n2C)on1` (stereo not given), the Percent Effect is -4.6% in assay [1]; 2.67% in assay [2]; 1.58% in assay [3]; 3.21% in assay [4]; 0.444% in [5]; 1.27% in assay [6]. The Percent Effect is 14.5% in [7], 2.63% in assay [8], 5.13% in assay [9] and -4.48% in [10].

Consider `Cc1nccn1-c1cccc(C2CCCN2S(=O)(=O)N(C)C)n1` (stereo not given), for which the Percent Effect in [1] was -4.04%; in assay [2], 14.7%; in [3] it was 13.1%; in [4], 1.77%; in [5], -0.443%; in assay [6], 8.05%. For the same compound, the Percent Effect in assay [7] is 21%; in [8] it was 5.29%; in assay [9], 15%; in assay [10], -24.5%.

Consider `Cc1csc2ncc(-c3ccnc(N4CCN(C)CC4)n3)c(=O)n12`, for which the Percent Effect in assay [1] is -1.31%; in assay [2], 0%; in assay [3] it was -2.78%; in [4], -3.21%; in assay [5], -0.444%; in [6] it was -0.933%. Besides, the Percent Effect in assay [7] was 0.181%; in assay [8] it was -3.68%; in assay [9] it was -10.3%; in [10], -10.1%.

With `CC(C(=O)Nc1ncccn1)N1CCCN(c2nccs2)CC1` (stereo not given), the Percent Effect in assay [1] is -0.557%; in [2], 15.4%; in assay [3] it was -8.35%; in [4] it was -7.04%; in assay [5], 2.05%; in [6], 14.8%. Moreover, the Percent Effect was 22.9% in assay [7], 4.31% in [8], 1.21% in [9] and -2.28% in [10].

On to `CCN1CCN(c2ccc(CNC(=O)c3ccc(Cl)o3)cn2)CC1`, for which the Percent Effect in assay [1] is -0.96%; in assay [2], 21.3%; in [3], -3.96%; in assay [4] it was 2.41%; in assay [5], 6.21%; in assay [6], 18.4%. Further, the Percent Effect was 0.841% in assay [7], 7.89% in assay [8], 15.4% in [9] and -10.4% in assay [10].

(Values after ChEMBL document CHEMBL3988442, “University of Dundee, Small-Polar-MMV Screening Library” (2021).)
